# Assay outcomes from PubChem.
# An excerpt weighted towards active compounds, which were near 8.8% of everything screened.
# KB-3-1 tox: kills parental KB-3-1 adenocarcinoma cells. KB-3-1 viability, CellTiter-Glo ATP luminescence, 72 h. 400,000 compounds, 1.4% hits. Potency, µM (series often up to 46.1 µM), usual class: cytotoxic; further: potency means the concentration at half of the fitted maximal effect; nearly all actives have a fitted effect of over 60% in size
#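 Parental KB-3-1 viability, qHTS format: 72 h compound exposure, 37 °C; CellTiter-Glo; media-only wells and DMSO plates as controls; concentration-effect fits on corrected data.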
# HT1080 IDH1KD tx: toxicity to HT-1080 IDH1 knockdown cells (counter line); HT-1080 IDH1 knockdown viability, ATP luminescence, 48 h; Potency, µM (top dose mostly 46.1 µM), without a hit: at the highest dose activity, negative = toxicity, most hits filed as cytotoxic; 360,000 compounds, 2% hits; AID 686971;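 further: potency means the concentration at half of the fitted maximal effect; 0% = DMSO wells and -100% = cell-free medium wells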
#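 Knockdown cells (IDH1KD HT-1080) received compounds 2 h after plating at 750 cells/well and were kept 48 h at 37 °C in 5% FBS RPMI. A CellTiter-Glo luminescence read gave % activity for curve fitting.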
# IL1B secr inh: inflammasome signaling inhibition, IL-1 beta readout | THP-1 LPS/ATP IL-1B secretion, AlphaLISA, 16 h; stronger effect = lower value | activity change, % at 57.5 µM | 360,000 compounds, 4.7% hits; in the data active means activity change below about -50%; inconclusive means mostly about -30% to -49%
#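 Secreted IL-1B measured by AlphaLISA bead assay after 16 h compound exposure of THP-1 cells; compounds (final up to 57.5 uM) added 1 h before LPS (250 ng/mL) and ATP (1.25 mM) stimulation; lower signal means less secretion.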
# KB-V1 MDR tox: KB-V1 MDR subline cytotoxicity; KB-V1 MDR cells viability, CellTiter-Glo, 72 h; Potency, µM (highest dose often 46.1 µM), actives largely listed as cytotoxic; 400,000 compounds, 3.4% hits; AID 1347076; further: potency means the concentration at half of the fitted maximal effect; nearly all actives have a fitted effect of over 60% in size
#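 Following 72 h at 37 degrees C with compound, KB-V1 cell viability was read by CellTiter-Glo luminescence, medium being phenol-red-free DMEM plus 10% FBS; concentration-response parameters came from normalized, curve-fitted qHTS data.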
# HT1080-NT tox: kills 2HG-producing HT-1080-NT fibrosarcoma cells; HT-1080-NT fibrosarcoma viability, CellTiter-Glo ATP luminescence, 48 h; Potency, µM (top dose mostly 46.1 µM), for the others: top-dose activity, negative = less viability, actives largely listed as cytotoxic; 360,000 compounds, 1.6% hits; AID 686970;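 further: NT is the 2HG producing partner of a matched IDH1 knockdown line; potency means the concentration at half of the fitted maximal effect; 0% = DMSO-treated cells and -100% = media-only wells without cells; nearly all actives have a fitted effect of over 55% in size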
#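 Read-out is CellTiter-Glo luminescence after 10 minutes at room temperature, following 48 hours' compound treatment of HT-1080-NT cells (750 cells/well, RPMI, 5% FBS, 37 degrees C).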
# * marks the source's active call; other numbers are inactive results; i = inactive; ? = inconclusive; nt = not tested or not shown. Unless noted, the call rests on the fitted dose curve; in most records, active means well fitted curve in the direction sought with a large enough effect; inconclusive means small, poorly fitted or top-dose-only effect, or another doubt; inactive means no such curve, though single readings can be large; an effect the other way counts as inactive or inconclusive. Unless noted, on the % scale 0 is the no-effect control and ±100 the full control effect.
SMILES,KB-3-1 tox,HT1080 IDH1KD tx,IL1B secr inh,KB-V1 MDR tox,HT1080-NT tox
CN(C)P(=O)(Nc1cccc2ccccc12)Nc1cccc2ccccc12,i,0%,0,12µM*,1%
Cc1ccc(-c2cc(-c3ccccc3)c(C#N)c(Br)n2)cc1,i,-5%,0,i,-5%
CC(C)(C)NS(=O)(=O)c1ccc(CCC(=O)Nc2ccc3c(c2)OCCO3)cc1,i,7%,7,16µM*,0%
CCCn1c(=N)n(CC(=O)C(C)(C)C)c2ccccc21,i,-16%,-7,i,-13%
CCN(CCCNC(=O)c1cn(CC)c2ccc(S(=O)(=O)N(C)C)cc2c1=O)c1cccc(C)c1,?,0%,-26,16µM*,3%
O=C(NC1CCCCCC1)c1cccc(COCC(F)(F)F)c1,i,-1%,-7,23µM*,0%
CCCOc1ccc(CNC(=S)Nc2ccccc2)cc1Cl,i,-28%,-79*,i,-17%
O=C(Nc1cccc(S(=O)(=O)N2CCCCC2)c1)c1ccccn1,i,14%,-84*,?,14%
Cc1ccc(N(Cc2cc(=O)[nH]c3ccccc23)C(=O)CCl)c(C)c1,18µM*,5.2µM*,-105*,?,4.6µM*
O=C(CN1CCN(c2ccc(Cl)cc2)CC1)Nc1ccc(F)cc1,?,-21%,-8,21µM*,-13%
O=C1C(Cl)=C(Nc2ccc(F)cc2)C(=O)N1CCc1ccccc1,i,0%,-148*,i,7%
COc1ccc(Cl)cc1NC(=O)c1ncn(-c2ccccc2)n1,i,nt,nt,i,nt
O=C1c2ccccc2C(=O)N1CCc1csc(NNc2nc(CCN3C(=O)c4ccccc4C3=O)cs2)n1,i,0%,-18,i,6%
CCc1cccc2c(C(=O)CN3C(=O)NC(C)(c4cccc5ccccc45)C3=O)c[nH]c12 (stereo unspecified),?,15µM*,28,23µM*,?
O=C(/C=C/c1cn(-c2ccccc2)nc1-c1ccc2c(c1)OCCO2)NCCO,i,-3%,-10,i,5%
COc1cccc(CNC(=O)CN2C(=O)CSc3ccc(S(=O)(=O)N4CCCCC4)cc32)c1,i,0%,-16,?,-1%
Cc1cnc(C(=O)Nc2nc(-c3ccccc3)cs2)cn1,i,-11%,23,23µM*,-3%
COC(=O)c1cc(C(=O)OC)cc(-n2c(C)cc(C=O)c2C)c1,i,-16%,-66*,i,0%
C/C(=N\NC(=O)c1ccccc1OCc1ccc(F)cc1)c1ccccn1,12µM*,?,52,?,?
CN(C)CCCN(C(=O)c1cc(-c2cccs2)nc2ccccc12)c1nc2ccc(F)cc2s1,i,21µM*,-59*,?,8.2µM*
Cc1ccc(C(=O)NCCc2ccc(F)cc2)s1,i,0%,-24,?,1%
O=C(NCc1ccco1)c1ccc2c(c1)N(Cc1ccccc1)C(=O)CS2,i,-3%,-2,5.8µM*,-15%
CCN(C[C@H]1N[C@@](CC)(C(=O)OC)[C@H]2C(=O)N(C)C(=O)[C@@H]12)C(=O)Nc1ccc(C)cc1,i,6%,37,i,6%
Cc1cccc2sc(NS(C)(=O)=O)nc12,i,-7%,50,i,-6%
Cc1ccc(OCC(=O)Nn2c(C)nc3ccccc3c2=O)c(C(C)C)c1,i,-12%,50,18µM*,-4%
SMILES,KB-3-1 tox,HT1080 IDH1KD tx,IL1B secr inh,KB-V1 MDR tox,HT1080-NT tox
O=[N+]([O-])c1ccc(Cl)c(S(=O)(=O)Nc2ccc(-c3ccc(N4CCCC4)nn3)cc2)c1,i,-12%,-85*,i,-4%
CCc1ccc(-c2cc(C)no2)cc1S(=O)(=O)N1CCN(c2cccc(Cl)c2)CC1,3.7µM*,nt,nt,?,nt
C=CCN1C(=O)S/C(=C/c2ccc(Sc3nc4ccccc4[nH]3)o2)C1=O,?,?,-28,3.7µM*,-17%
Cc1nc2ncccn2c1-c1csc(Nc2ccc(O)cc2)n1,15µM*,?,-28,i,-6%
COc1ccccc1N1CCN(C(=O)/C=C/c2c(Cl)nc3ccccn23)CC1,i,6%,-61*,i,6%
CCC1CCCCN1S(=O)(=O)c1ccc(NC(=O)C2CCCO2)cc1 (stereo unspecified),i,-5%,1,?,-6%
O=C(CN1C(=O)C2(SCC(=O)N2c2ccc(F)cc2)c2ccccc21)NC1CCCCC1 (stereo unspecified),i,nt,nt,?,nt
COc1ccccc1-c1nc(SCC(=O)N2CCC(C(N)=O)CC2)n[nH]1,i,-6%,29,i,-6%
Cn1c(CNC(=O)c2ccco2)nnc1SCC(=O)N1CCN(c2ccccc2F)CC1,i,14%,17,i,0%
COc1ccc(NC(=S)Nc2nc(CC(=O)Nc3ccccc3OC)cs2)cc1,?,5µM*,?,8.2µM*,3.5µM*
CC(=O)N1CCN(C(=S)Nc2ccc(SC(F)F)cc2)CC1,i,-3%,-5,21µM*,9%
Nc1c(C(=O)Nc2ccc3c(c2)OCCO3)nnn1Cc1ccc(F)cc1,i,-15%,-7,i,-6%
Cc1cc(NC(=O)COC(=O)c2ccccc2OCCOc2ccccc2)ccc1Br,nt,1%,nt,nt,5%
COc1ncnc2c1ncn2CCCNCCCN1CCCC1=O,i,1%,8,i,15%
COc1cc(C2c3c(-c4ccccc4O)n[nH]c3C(=O)N2CCO)ccc1OCc1ccccc1 (stereo unspecified),i,nt,nt,i,nt
